The results in this text go back to the supplement of paper PMC6607015.

Structures can show the parent of a compound that is named as a salt.

Conditions in all cases: compound concentration in added solution (µM; 5 µl added to 20 µl cells): 10; 18 h
In assay [1] the test system is A431. The assay can be described thus: LBPA endosome anti-LBPA integrated intensity (sum per cell), Z-score; higher = more LBPA staining. In outline: (§1)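 Each value is a Z-score normalised in AcuityXpress from per-cell integrated LBPA or filipin intensity, taken over the whole cell or within LBPA endosomes. Duplicate 384-well imaging plates held 5 µl of 10 µM compound solution, onto which 3,500 HeLa MZ or A431 cells in 20 µl were seeded per well. After 18 h the cells were fixed in 4% PFA, stained with 6C4 anti-LBPA antibody, filipin, propidium iodide and CellTracker green, imaged four times per well at 20× and segmented in MetaXpress.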

For assay [2], the system named is HeLa MZ. Described as above. A digest of the protocol: as §1
Assay [3] deals with A431. Put plainly: whole-cell filipin (free cholesterol) integrated intensity, Z-score; higher = more cholesterol staining. In outline: as §1
The subject of assay [4] is HeLa MZ. The description is as above. A digest of the protocol: as §1
The test system of assay [5] is A431. Put plainly: filipin (cholesterol) integrated intensity within LBPA endosomes, Z-score; higher = more cholesterol in LBPA endosomes. A digest of the protocol: as §1
The subject of assay [6] is HeLa MZ. The assay is described as above. A digest of the protocol:
as §1

Turning to `CC(=O)O[C@]1(C(C)=O)CC[C@H]2[C@@H]3C=C(Cl)C4=CC(=O)CC[C@]4(C)[C@H]3CC[C@@]21C` [Chlormadinone acetate], the “LBPA endosome anti-LBPA integrated intensity (z-score)” value was 0.021 in assay [1] and 2.23 in assay [2]. In addition, the “whole-cell filipin (z-score)” value in assay [3] was 0.739; in assay [4], 1.32. Further, the “filipin (z-score)” value in assay [5] was found to be 0.102; in assay [6] it was 0.534.
Turning to `CN(c1nccc(=O)[nH]1)C1CCN(c2nc3ccccc3n2Cc2ccc(F)cc2)CC1` [Mizolastine], the entries for the “LBPA endosome anti-LBPA integrated intensity (z-score)” value in assay [1] and in assay [2] were -0.6 and 0.425, respectively. For the same compound, the figures for the “whole-cell filipin (z-score)” value in assay [3] and in assay [4] were -0.708 and 0.222, respectively. Besides, the “filipin (z-score)” value in assay [5] was -0.551; in assay [6] it was 0.0832.
As for `COc1cc(C(=O)NCc2ccc(OCCN(C)C)cc2)cc(OC)c1OC` [Trimethobenzamide hydrochloride], the entries for the “LBPA endosome anti-LBPA integrated intensity (z-score)” value in assay [1] and in assay [2] were -0.218 and -0.274, respectively. The “whole-cell filipin (z-score)” value in assay [3] is -0.94; in assay [4], -0.877. The results for the “filipin (z-score)” value in assay [5] and in assay [6] were -0.32 and -0.334, respectively.
Turning to `O=C(c1ccc(F)cc1)C1CCN(CCn2c(=O)[nH]c3ccccc3c2=O)CC1` [Ketanserin tartrate hydrate], the entries for the “LBPA endosome anti-LBPA integrated intensity (z-score)” value in assay [1] and in assay [2] were 0.533 and 0.294, respectively. The “whole-cell filipin (z-score)” value in assay [3] turned out to be 0.959; in assay [4] it was 0.523. Further, the “filipin (z-score)” value in assay [5] amounted to 0.805; in assay [6], 0.808.
`CCN(CC)CCN[C@@H](C(=O)OCCC(C)C)c1ccccc1` [Camylofine chlorhydrate]: the entries for the “LBPA endosome anti-LBPA integrated intensity (z-score)” value in assay [1] and in assay [2] were -0.334 and 0.886, respectively. The “whole-cell filipin (z-score)” value is -0.446 in assay [3] and -0.605 in assay [4]. Further, the “filipin (z-score)” value in assay [5] is -0.28; in assay [6], 0.0537.
Consider `O=C(c1ccccc1)c1ccc2n1CCC2C(=O)O` (centres undefined) [Ketorolac tromethamine], for which the results for the “LBPA endosome anti-LBPA integrated intensity (z-score)” value in assay [1] and in assay [2] were -0.483 and 0.0549, respectively. The “whole-cell filipin (z-score)” value in assay [3] was -0.702; in assay [4], -0.443. The “filipin (z-score)” value was -0.478 in assay [5] and -0.538 in assay [6].
For `O=C(O)Cc1sc(-c2ccccc2)nc1-c1ccc(Cl)cc1` [Fentiazac], the figures for the “LBPA endosome anti-LBPA integrated intensity (z-score)” value in assay [1] and in assay [2] were -0.661 and -1.44, respectively. In addition, the figures for the “whole-cell filipin (z-score)” value in assay [3] and in assay [4] were -0.809 and -0.504, respectively. The “filipin (z-score)” value in assay [5] was -0.591; in assay [6], -0.756.
For `CC1=C(CC(=O)O)c2cc(F)ccc2/C1=C\c1ccc([S+](C)[O-])cc1` (centres undefined) [Sulindac], the figures for the “LBPA endosome anti-LBPA integrated intensity (z-score)” value in assay [1] and in assay [2] were -0.696 and -1.83, respectively. In addition, the “whole-cell filipin (z-score)” value in assay [3] is -0.98; in assay [4], -1. The “filipin (z-score)” value in assay [5] was -0.655; in assay [6], -0.701.
Turning to `O=C1NCN(c2ccccc2)C12CCN(CCCC(c1ccc(F)cc1)c1ccc(F)cc1)CC2` [Fluspirilen], the “LBPA endosome anti-LBPA integrated intensity (z-score)” value in assay [1] is 2.78; in assay [2], 1.04. The “whole-cell filipin (z-score)” value in assay [3] was determined as 1.65; in assay [4], 1.64. The “filipin (z-score)” value in assay [5] was 4.57; in assay [6], 4.14.
Turning to `CC1=C(C(=O)O)N2C(=O)[C@@H](NC(=O)[C@H](N)c3ccccc3)[C@H]2SC1` [Cephalexin monohydrate], the “LBPA endosome anti-LBPA integrated intensity (z-score)” value in assay [1] was -0.543; in assay [2] it was -0.797. Further, the “whole-cell filipin (z-score)” value was -0.64 in assay [3] and -0.482 in assay [4]. The entries for the “filipin (z-score)” value in assay [5] and in assay [6] were -0.499 and -0.511, respectively.
As for `C[C@@]1(O)CCOC(=O)C1` [Mevalonic-D, L acid lactone], the “LBPA endosome anti-LBPA integrated intensity (z-score)” value was -0.324 in assay [1] and -0.057 in assay [2]. For the same compound, the “whole-cell filipin (z-score)” value in assay [3] is -0.441; in assay [4] it was 0.0668. In addition, the “filipin (z-score)” value in assay [5] was -0.408; in assay [6], -0.457.
Take `CN(C)CCCOc1nn(Cc2ccccc2)c2ccccc12` [Benzydamine hydrochloride]: the “LBPA endosome anti-LBPA integrated intensity (z-score)” value in assay [1] is 1.07; in assay [2], 2.25. Besides, the “whole-cell filipin (z-score)” value in assay [3] is 1.71; in assay [4], -0.196. In addition, the “filipin (z-score)” value in assay [5] worked out at 1.63; in assay [6], 0.942.
For the compound `CCCc1cc(=O)[nH]c(=S)[nH]1` [Propylthiouracil], the entries for the “LBPA endosome anti-LBPA integrated intensity (z-score)” value in assay [1] and in assay [2] were -0.571 and -0.555, respectively. Further, the results for the “whole-cell filipin (z-score)” value in assay [3] and in assay [4] were -0.7 and -0.496, respectively. In addition, the “filipin (z-score)” value in assay [5] was -0.538; in assay [6] it was -0.457.
Take `CC(C)(Oc1ccc(Cl)cc1)C(=O)O` [Clofibric acid]: the “LBPA endosome anti-LBPA integrated intensity (z-score)” value in assay [1] is -0.512; in assay [2], -0.676. The “whole-cell filipin (z-score)” value was -0.43 in assay [3] and -0.52 in assay [4]. In addition, the entries for the “filipin (z-score)” value in assay [5] and in assay [6] were -0.514 and -0.568, respectively.
On to `CCN(CC)CCCC(C)Nc1ccnc2cc(Cl)ccc12` (centres undefined) [Chloroquine diphosphate], for which the “LBPA endosome anti-LBPA integrated intensity (z-score)” value in assay [1] came out at 3.38; in assay [2], 2.38. Also, the “whole-cell filipin (z-score)” value was found to be 0.0406 in assay [3] and 0.105 in assay [4]. Also, the “filipin (z-score)” value stood at 0.896 in assay [5] and 1.26 in assay [6].
In the case of `CCN(CCCCOC(=O)c1ccc(OC)c(OC)c1)C(C)Cc1ccc(OC)cc1` (centres undefined) [Mebeverine hydrochloride], the entries for the “LBPA endosome anti-LBPA integrated intensity (z-score)” value in assay [1] and in assay [2] were 2.42 and 2.15, respectively. Also, the “whole-cell filipin (z-score)” value in assay [3] came out at 1.9; in assay [4], 1.63. In addition, the “filipin (z-score)” value stood at 2.46 in assay [5] and 2.74 in assay [6].
For `CC[C@H]1OC(=O)[C@H](C)[C@@H](O[C@H]2C[C@@](C)(OC)[C@@H](O)[C@H](C)O2)[C@H](C)[C@@H](O[C@@H]2O[C@H](C)C[C@H](N(C)C)[C@H]2O)[C@](C)(O)C[C@@H](C)C(=O)[C@H](C)[C@@H](O)[C@]1(C)O` [Erythromycin], the “LBPA endosome anti-LBPA integrated intensity (z-score)” value in assay [1] is 0.476; in assay [2], -0.196. For the same compound, the “whole-cell filipin (z-score)” value in assay [3] was 0.409; in assay [4], -0.0449. Besides, the “filipin (z-score)” value is 0.977 in assay [5] and 0.203 in assay [6].
On to `CN1C(=O)CC(c2ccccc2)C1=O` (centres undefined) [Phensuximide], for which the results for the “LBPA endosome anti-LBPA integrated intensity (z-score)” value in assay [1] and in assay [2] were -0.488 and -0.914, respectively. In addition, the entries for the “whole-cell filipin (z-score)” value in assay [3] and in assay [4] were -0.489 and -0.774, respectively. Also, the “filipin (z-score)” value in assay [5] was -0.376; in assay [6], -0.653.
`Nc1nc(N)nc(-c2cc(Cl)ccc2Cl)n1` [Irsogladine maleate]: the entries for the “LBPA endosome anti-LBPA integrated intensity (z-score)” value in assay [1] and in assay [2] were -0.232 and 0.679, respectively. In addition, the entries for the “whole-cell filipin (z-score)” value in assay [3] and in assay [4] were -0.0416 and 0.316, respectively. Besides, the “filipin (z-score)” value in assay [5] is -0.334; in assay [6], -0.292.
As to `CC[C@@H]1C(=O)OC[C@@H]1Cc1cncn1C` [Pilocarpine nitrate], the figures for the “LBPA endosome anti-LBPA integrated intensity (z-score)” value in assay [1] and in assay [2] were -0.402 and -0.0375, respectively. For the same compound, the results for the “whole-cell filipin (z-score)” value in assay [3] and in assay [4] were -0.715 and -0.63, respectively. Besides, the “filipin (z-score)” value in assay [5] was -0.502; in assay [6] it was -0.573.
For `CC(=O)[C@H]1CC[C@H]2[C@@H]3CCC4=CC(=O)CC[C@]4(C)[C@H]3CC[C@]12C` [Progesterone], the “LBPA endosome anti-LBPA integrated intensity (z-score)” value is 2.4 in assay [1] and 0.628 in assay [2]. Further, the “whole-cell filipin (z-score)” value in assay [3] came to 1.62; in assay [4], 0.873. The “filipin (z-score)” value in assay [5] was found to be 2.26; in assay [6], 0.759.
Consider `COC(=O)CCc1ccc(OCC(O)CNC(C)C)cc1` (centres undefined) [Esmolol hydrochloride], for which the “LBPA endosome anti-LBPA integrated intensity (z-score)” value in assay [1] is -0.258; in assay [2] it was -0.524. In addition, the “whole-cell filipin (z-score)” value is -0.179 in assay [3] and 0.319 in assay [4]. For the same compound, the “filipin (z-score)” value in assay [5] is -0.36; in assay [6], -0.273.
For the compound `CCN1CCCC1CNC(=O)c1cc(S(=O)(=O)CC)c(N)cc1OC` (centres undefined) [Amisulpride], the “LBPA endosome anti-LBPA integrated intensity (z-score)” value was -0.554 in assay [1] and -0.244 in assay [2]. Besides, the “whole-cell filipin (z-score)” value was -0.77 in assay [3] and -0.754 in assay [4]. In addition, the “filipin (z-score)” value in assay [5] is -0.543; in assay [6] it was -0.453.
Take `CN(C)CCC=C1c2ccccc2CCc2ccccc21` [Amitryptiline hydrochloride]: the “LBPA endosome anti-LBPA integrated intensity (z-score)” value in assay [1] was 2.23; in assay [2], 1.04. The entries for the “whole-cell filipin (z-score)” value in assay [3] and in assay [4] were 1.41 and 0.0305, respectively. The “filipin (z-score)” value is 2.47 in assay [5] and 1.81 in assay [6].
